# Source: PubChem BioAssay AID504848 (National Center for Advancing Translational Sciences (NCATS), 2011)
# The whole screen tested about 2,300 compounds, of which about 1,400 (61%) were called active. Another 29% or so got no clear call; they are omitted. The set was probably picked from earlier hits. This is one part of the list. Unmarked numbers belong to inactive results. Calls come from the whole dose curve; as a rule, active = well fitted inhibition curve with a large enough effect; inconclusive = small, poorly fitted or top-dose-only effect, or effect the other way; inactive = no such curve, though single readings can be large or run the other way.
# Test: Confirmation screen for delayed death inhibitors of the malarial parasite plastid, 96 hour incubation; note: nearly all actives have a fitted effect of over 60% in size
# Details: P. falciparum luciferase growth in erythrocytes; series mostly up to 28.7 µM; activity change, negative = inhibition: at the top concentration
# How it was run: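 Two-generation (96 h, 37 C) exposure of P. falciparum carrying an integrated firefly luciferase reporter in erythrocytes, 0.1% parasitemia and 2% hematocrit final, Albumax-supplemented RPMI. Luminescence decrease measures growth inhibition.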
# % is set by controls: 0 for no effect and ±100 for the full control effect; potency is the fitted concentration of half-maximal effect.
SMILES,Potency,"activity change, negative = inhibition"
CCOc1ccccc1C1N=C(c2ccc(OC)cc2)CC(c2ccccc2O)N1 (configuration not stated),12.6 µM (active),
O=C(NCc1ccc2[nH]c3c(c2c1)CCCC3)c1ccc(S(=O)(=O)N2CCCC2)cc1,12.6 µM (active),
CC1CCN(CCNC(=O)C2CCN(S(=O)(=O)c3cccc4nsnc34)CC2)CC1,7.94 µM (active),
O=C(CCC1CCCCC1)NCCN1C2=NC[C@H](Cc3ccccc3)N2C[C@H]1Cc1ccc(O)cc1,6.31 µM (active),
Cc1ccc(S(=O)(=O)N2CCN(c3ccc(C(=O)N4CCOCC4)cc3[N+](=O)[O-])CC2)cc1,4.47 µM (active),
CC(Oc1ccc(Br)cc1)C(=O)N1CCN(c2ccccn2)CC1 (configuration not stated),12.6 µM (active),
Cc1cc(C)n(-c2ccc(C(=O)Nc3ccc(S(=O)(=O)NCc4ccco4)cc3)cc2)n1,8.91 µM (active),
CC(=O)O[C@H]1C(=O)[C@@]2(C)[C@H]([C@H](OC(=O)c3ccccc3)[C@]3(O)C[C@H](OC(=O)[C@H](O)[C@@H](NC(=O)c4ccccc4)c4ccccc4)C(C)=C1C3(C)C)[C@]1(OC(C)=O)CO[C@@H]1C[C@@H]2O,0.501 µM (active),
O=C(NC1CC1)C1=C[C@@H](C2CCCCC2)C[C@@H](OCc2ccc(CO)cc2)O1,10 µM (active),
CCCCCCn1c(SCCC)nc2c1c(=O)[nH]c(=O)n2C,14.1 µM (active),
Brc1ccccc1-c1nnc(COc2ncnc3c2cnn3-c2ccccc2)o1,,-8.78%
COc1cccc(/C=N/NC(=O)c2nc(-c3ccccc3)cc(-c3ccccc3)n2)c1O,7.94 µM (active),
COc1ccccc1N(Cc1ccccc1)S(=O)(=O)c1cccc(C(=O)Nc2ccccn2)c1,7.08 µM (active),
COc1ccc(C2c3[nH]c4ccccc4c3CCN2Cc2ccoc2)c(F)c1 (configuration not stated),12.6 µM (active),
O=C(COc1ccccc1)N1CCN(S(=O)(=O)c2ccc(Br)cc2)CC1,10 µM (active),
Cc1c(OC(C)C(=O)N2C[C@H]3C[C@@H](C2)c2cccc(=O)n2C3)ccc2c3c(c(=O)oc12)CCC3 (some centres not stated),11.2 µM (active),
Cc1cc(/C=C2/SC(=O)NC2=O)c(C)n1-c1ccc(N2CCOCC2)cc1,12.6 µM (active),
CC(=O)Nc1cccc(C(=O)/C=C/c2ccc(C)cc2)c1,15.8 µM (active),
COc1ccc(C2CC(c3cccs3)=NN2C(=O)CSc2nnc(N)s2)cc1OC (configuration not stated),11.2 µM (active),
CCCc1c(NC(=O)Nc2ccc(F)cc2)cnn1-c1ccccc1,11.2 µM (active),
Cn1c(/C=C/c2ccc(Cl)cc2)c([N+](=O)[O-])c(=O)n(C)c1=O,6.31 µM (active),

SMILES,Potency,"activity change, negative = inhibition"
COc1cc(C(=O)/C=C/c2cccnc2)ccc1O,5.01 µM (active),
CN1C(=O)C(C)(C)c2cc(S(=O)(=O)NCC3CCC(C(=O)NCc4ccc(F)cc4)CC3)ccc21 (configuration not stated),11.2 µM (active),
O=C(NCc1ccccn1)c1cc(-c2ccc(-c3ccccc3)cc2)nc2ccccc12,15.8 µM (active),
CCOC(=O)C1CCN(c2cc3c(cc2NC(=O)c2ccccc2Cl)n(C)c(=O)n3C)CC1,7.94 µM (active),
COc1cc(-c2ccc(NC(=O)NC3CC3)c(OC)c2)ccc1NC(=O)NC1CC1,11.2 µM (active),
COc1ccccc1/C=C/C(=O)c1ccccc1,14.1 µM (active),
COc1cc(-c2ccc(Nc3ccccc3C(=O)O)c(OC)c2)ccc1Nc1ccccc1C(=O)O,10 µM (active),
CCN(CC)S(=O)(=O)c1ccc(N2CCc3ccccc3C2)nc1,14.1 µM (active),
Cc1cc(OCC(=O)N2CCCC2)cc(C)c1Cl,,-3.62%
CCCc1c(NC(=O)Nc2ccc(F)cc2)cnn1-c1ccc(Cl)cc1,10 µM (active),
Cc1ccc(NC(=O)c2cc(S(=O)(=O)N3CCc4ccccc43)cn2C)cc1,11.2 µM (active),
CC(c1ccco1)N(C(=O)c1cc(Cl)cc(Cl)c1)c1ccccn1 (configuration not stated),12.6 µM (active),
NC1=NC[C@@H](Cc2ccc(O)cc2)N1CCc1cccc(F)c1,3.98 µM (active),
C=CCN1C(=O)[C@@H]2Cc3c([nH]c4ccccc34)C(c3ccc(O)cc3)N2C1=S (some centres not stated),12.6 µM (active),
CCOC(=O)c1cc(-c2ccc(C)cc2)n(CCC(=O)NCCN(C)C)c1C,10 µM (active),
CCC(=O)N1CCc2cc(Br)cc(S(=O)(=O)NCc3ccco3)c21,12.6 µM (active),
O=C(CN1CCOCC1)NNc1c2ccccc2nc2ccccc12,12.6 µM (active),
Cc1ccccc1-c1cc(C(=O)n2cccn2)c2cc(Cl)ccc2n1,,-12.5%
Cc1cc(NC(=O)COC(=O)c2c(Cl)cccc2Cl)no1,,-11.4%
S=c1[nH]nc(-c2ccccn2)n1/N=C/c1ccc(-c2ccccc2Br)o1,,-12.3%
CCOC(=O)c1ccc(N2N=C(C)/C(=C/C=C/c3ccco3)C2=O)cc1,5.62 µM (active),
